Assay results reported in publication PMC5540273 (PLoS ONE, 2017).

How the values were obtained:
Details in all cases: concentration: 1 μM,replicates: in singlicate; n = 1
[1] = system: MAP3K15
[2] = system: MAP3K1
[3] = system: MAP3K2
[4] = system: MAP3K3
[5] = system: MAP3K4
[6] = system: MAP4K2
[7] = system: MAP4K3
[8] = system: MAP4K4
[9] = system: MAP4K5
[10] = system: MAPKAPK2
[11] = system: MAPKAPK5
[12] = system: MARK1
[13] = system: MARK2
[14] = system: MARK3
[15] = system: MARK4
[16] = system: MAST1
[17] = system: T1, MEK1
T1 construct: gene MAP2K1

[18] = system: T2, MEK2
T2 construct: gene MAP2K2

[19] = system: T3, MEK3
T3 construct: gene MAP2K3

[20] = system: T4, MEK4
T4 construct: gene MAP2K4
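Also: KINOMEscan kinase panel screen.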

SMILES | %Inh [1] [%] | %Inh [2] [%] | %Inh [3] [%] | %Inh [4] [%] | %Inh [5] [%] | %Inh [6] [%] | %Inh [7] [%] | %Inh [8] [%] | %Inh [9] [%] | %Inh [10] [%] | %Inh [11] [%] | %Inh [12] [%] | %Inh [13] [%] | %Inh [14] [%] | %Inh [15] [%] | %Inh [16] [%] | %Inh [17] [%] | %Inh [18] [%] | %Inh [19] [%] | %Inh [20] [%]
N#Cc1cccc(C(=O)NC2CCN(c3ccnc(Nc4ccc(F)cc4)n3)C2)c1 (centres unmarked) [GSK1379708] | 0 | 1 | 11 | 0 | 33 | 0 | 0 | 7 | 1 | 14 | 0 | 0 | 0 | 0 | 16 | 0 | 0 | 0 | 0 | 17
O=C(NOCC1CC1)c1cc(Br)c(F)c(F)c1Nc1ccc(I)cc1Cl | 0 | 0 | 0 | 0 | 0 | 0 | 0 | 0 | 0 | 0 | 0 | 0 | 13 | 0 | 0 | 0 | 31 | 58 | 15 | 0
C[C@@H]1CNc2c(sc3ccc4nc(-c5ccc(O)cc5)ccc4c23)C(=O)N1 | 61 | 0 | 12 | 11 | 16 | 85 | 31 | 26 | 13 | 99 | 99.9 | 26 | 7 | 17 | 17 | 48 | 1 | 23 | 51 | 0
CCNCC(Cc1ccccc1)NC(=O)c1cc(Br)c(-c2ccnc3[nH]ccc23)s1.Cl.Cl (centres unmarked) [GSK1383280] | 0 | 12 | 33 | 0 | 0 | 27 | 4 | 37 | 0 | 0 | 0 | 12 | 72 | 69 | 0 | 0 | 0 | 0 | 89 | 57
COc1ccc(Nc2nccc(N3CCC(NC(=O)c4cccc(C#N)c4)C3)n2)cc1 (centres unmarked) [GSK1379730] | 0 | 1 | 0 | 0 | 40 | 0 | 0 | 16 | 10 | 0 | 0 | 1 | 0 | 0 | 9 | 0 | 0 | 0 | 0 | 8
CC(C)S(=O)(=O)N1CCN(Cc2ccc3c(c2)nc(NC(=O)c2ccsc2)n3C[C@H](O)c2ccccc2)CC1 [GW635815] | 0 | 8 | 47 | 53 | 53 | 84 | 0 | 45 | 2 | 0 | 0 | 6 | 34 | 43 | 18 | 0 | 0 | 0 | 0 | 9
NC(=O)c1ccc(-c2cc3ncnc(SCC(=O)O)c3s2)cc1 | 0 | 0 | 0 | 0 | 0 | 0 | 0 | 5 | 1 | 0 | 0 | 0 | 8 | 0 | 0 | 0 | 0 | 34 | 9 | 0
CCN1CCN(CCCC(=O)Nc2n[nH]c3nc(-c4ccc(O)cc4)c(Br)cc23)CC1 [SB-731579] | 0 | 0 | 0 | 0 | 0 | 0 | 0 | 7 | 5 | 17 | 0 | 35 | 20 | 0 | 14 | 65 | 0 | 0 | 15 | 0
O=C(Nc1cccc(Oc2ccc3nccn3n2)c1)Nc1cccc(C(F)(F)F)c1 | 0 | 17 | 3 | 10 | 30 | 0 | 3 | 68 | 26 | 0 | 0 | 14 | 12 | 0 | 24 | 0 | 0 | 7 | 29 | 0
CC(=O)Nc1ccc(-c2cc3ncnc(SCC(=O)O)c3s2)cc1 | 27 | 16 | 5 | 1 | 37 | 17 | 22 | 0 | 0 | 0 | 0 | 0 | 17 | 0 | 2 | 0 | 0 | 0 | 6 | 18
